Details in all cases: mRNA level, 48 h; actives raise or lower the signal
Read-out in test [1]: Bcl-2 (BID) gene, BID (gene 637)
In words: LTEA_HepaRG_BID: Life Technologies and Expression Analysis (LTEA) Assay for Bcl-2 (BID) gene using HepaRG (AID 2283476). The procedure, abridged: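 Assay used HepaRG hepatic cells treated 48 h in serum-free medium with half-log dilutions from 100 uM. Endpoint: BID mRNA, qRT-PCR, normalized to ACTB/GAPDH/POLR2A.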

Read-out in the next test: Caspase-3 (Homo sapiens) (UniProt P42574)
In words: LTEA_HepaRG_CASP3: Life Technologies and Expression Analysis (LTEA) Assay for cysteine-aspartic acid protease (CASP3) using HepaRG (AID 2283477). The procedure, abridged:
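Differentiated human HepaRG cells in serum-free induction medium were exposed 48 h to 8-point half-log concentrations from 100 uM (0.5% DMSO vehicle). CASP3 mRNA was measured by qRT-PCR, normalised to ACTB, GAPDH and POLR2A, with bidirectional fitting against DMSO.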

Read-out in test [2]: Cytochrome P450 (CYP24A1), CYP24A1 (gene 1591)
The test is described as follows: LTEA_HepaRG_CYP24A1: Life Technologies and Expression Analysis (LTEA) Assay for Cytochrome P450 (CYP24A1) using HepaRG (AID 2283478). The essentials: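 Differentiated HepaRG cells, pre-cultured 48 h, were exposed in duplicate for 48 h in serum-free induction medium to 8 half-log concentrations (top 100 uM, 0.5% DMSO). CYP24A1 mRNA was quantified by TaqMan qRT-PCR, normalized to ACTB/GAPDH/POLR2A, fitted bidirectionally versus DMSO.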

Read-out in test [3]: Cytochrome P450 (CYP1A2), CYP1A2 (gene 1544)
In words: LTEA_HepaRG_CYP1A2: Life Technologies and Expression Analysis (LTEA) Assay for Cytochrome P450 (CYP1A2) using HepaRG (AID 2283479). The essentials:
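Differentiated human HepaRG cells in serum-free induction medium were exposed in duplicate for 48 h to 8-point half-log concentrations up to 100 uM in 0.5% DMSO. CYP1A2 mRNA measured by qRT-PCR, normalized to ACTB, GAPDH, POLR2A; bidirectional fit vs DMSO.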

Read-out in test [4]: cysteine-aspartic acid protease (CASP8), CASP8 (gene 841)
In words: LTEA_HepaRG_CASP8: Life Technologies and Expression Analysis (LTEA) Assay for cysteine-aspartic acid protease (CASP8) using HepaRG (AID 2283480). The essentials: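 Concentration-response in duplicate up to 100 uM (half-log steps, 0.5% DMSO) on differentiated HepaRG cultures for 48 h. Expression change of CASP8 mRNA is determined by TaqMan qRT-PCR with housekeeping-gene normalization.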

Read-out in test [5]: Cytochrome P450 (CYP2B6), CYP2B6 (gene 1555)
In words: LTEA_HepaRG_CYP2B6: Life Technologies and Expression Analysis (LTEA) Assay for Cytochrome P450 (CYP2B6) using HepaRG (AID 2283481). The procedure, abridged:
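Differentiated HepaRG cells, serum-free induction medium, exposed 48 h in duplicate to 8-point half-log concentrations from 100 uM in 0.5% DMSO. CYP2B6 mRNA by qRT-PCR, normalized to ACTB, GAPDH, POLR2A; bidirectional fit versus DMSO.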

Read-out in test [6]: Cytochrome P450 2C19 (Homo sapiens) (UniProt P33261)
In words: LTEA_HepaRG_CYP2C19: Life Technologies and Expression Analysis (LTEA) Assay for CYP2C19 using HepaRG (AID 2283482). The procedure, abridged: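 Differentiated human HepaRG cells were exposed for 48 h in serum-free induction medium to 8 concentrations (top 100 uM, half-log steps, 0.5% DMSO). CYP2C19 mRNA was measured by qRT-PCR, normalized to ACTB/GAPDH/POLR2A, and fitted bidirectionally against DMSO.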

Read-out in the next test: CYP2C8 (gene 1558)
In words: LTEA_HepaRG_CYP2C8: Life Technologies and Expression Analysis (LTEA) Assay for CYP2C8 using HepaRG (AID 2283483). The essentials:
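This is a transcriptional endpoint in HepaRG cultures: 48 h exposure, highest concentration 100 uM. CYP2C8 mRNA is quantified by TaqMan qRT-PCR.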

Read-out in the next test: CYP2C9 (gene 1559)
In words: LTEA_HepaRG_CYP2C9: Life Technologies and Expression Analysis (LTEA) Assay for CYP2C9 using HepaRG (AID 2283484). The essentials:
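Eight-point concentration-response (highest 100 uM, half-log dilutions) in HepaRG cells for 48 h; CYP2C9 expression by qRT-PCR normalized to ACTB, GAPDH, POLR2A. Bidirectional fit, DMSO baseline.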

Read-out in the next test: CYP2E1 (gene 1571)
The test is described as follows: LTEA_HepaRG_CYP2E1: Life Technologies and Expression Analysis (LTEA) Assay for CYP2E1 using HepaRG (AID 2283485). The procedure, abridged: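 Assay uses 48 h exposure of HepaRG hepatic cells, eight concentrations to 100 uM. Expression of CYP2E1 is quantified by TaqMan qRT-PCR with ACTB, GAPDH and POLR2A normalization; curves fitted in both directions relative to vehicle.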

Read-out in a further test: CYP4A11 (gene 1579)
The test is described as follows: LTEA_HepaRG_CYP4A11: Life Technologies and Expression Analysis (LTEA) Assay for CYP4A11 using HepaRG (AID 2283486). The essentials:
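Differentiated HepaRG cells, serum-free induction medium, exposed 48 h in duplicate to 8-point half-log series from 100 uM in 0.5% DMSO. CYP4A11 mRNA measured by qRT-PCR, normalized to ACTB, GAPDH, POLR2A; bidirectional fit versus DMSO.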

Read-out in test [7]: Cytochrome P450 3A4 (Homo sapiens) (UniProt P08684)
The test is described as follows: LTEA_HepaRG_CYP3A4: Life Technologies and Expression Analysis (LTEA) Assay for CYP3A4 using HepaRG (AID 2283487). The procedure, abridged:
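HepaRG, 48 h exposure, 8-pt CRC from 100 uM (half-log), 0.5% DMSO, duplicates; serum-free induction medium. Readout: CYP3A4 mRNA, qRT-PCR, ACTB/GAPDH/POLR2A normalization. Bidirectional fit vs DMSO.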

Read-out in test [8]: DNA damage-inducible transcript 3 (DDIT3), DDIT3 (gene 1649)
The test is described as follows: LTEA_HepaRG_DDIT3: Life Technologies and Expression Analysis (LTEA) Assay for DNA damage-inducible transcript 3 (DDIT3) using HepaRG (AID 2283488). The essentials: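 Eight-point concentration-response (100 uM highest, half-log dilutions) in HepaRG, 48 h, duplicate wells. Endpoint: qRT-PCR mRNA, normalized (ACTB, GAPDH, POLR2A), bidirectional fitting with DMSO as baseline.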

Read-out in test [9]: Pro-epidermal growth factor (Homo sapiens) (UniProt P01133)
The test is described as follows: LTEA_HepaRG_EGF: Life Technologies and Expression Analysis (LTEA) Assay for Epidermal growth factor (EGF) using HepaRG (AID 2283489). The procedure, abridged:
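Differentiated human HepaRG cells, plated 48 h then switched to serum-free induction medium, were exposed for 48 h to test chemicals (8-point half-log series, top 100 uM, 0.5% DMSO). EGF mRNA was quantified by qRT-PCR, normalized to ACTB, GAPDH, POLR2A.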

Read-out in test [10]: Early growth response protein 1 (EGR1) transcription factor, EGR1 (gene 1958)
The test is described as follows: LTEA_HepaRG_EGR1: Life Technologies and Expression Analysis (LTEA) Assay for Early growth response protein 1 (EGR1) transcription factor using HepaRG (AID 2283490). The essentials:
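EGR1 expression change in human HepaRG after 48 h chemical exposure, assessed by housekeeping-normalized qRT-PCR; concentration-response up to 100 uM, fitted in both directions against DMSO controls.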

Read-out in test [11]: Ezrin (EZR), EZR (gene 7430)
The test is described as follows: LTEA_HepaRG_EZR: Life Technologies and Expression Analysis (LTEA) Assay for Ezrin (EZR) using HepaRG (AID 2283491). The essentials:
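Read-out is EZR transcript level by qRT-PCR, normalized to three housekeeping genes and fitted bidirectionally against the DMSO control. Human HepaRG cells received test chemicals for 48 h at eight half-log concentrations up to 100 uM in 0.5% DMSO.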

Read-out in test [12]: Cytochrome P450 3A7 (Homo sapiens) (UniProt P24462)
In words: LTEA_HepaRG_CYP3A7: Life Technologies and Expression Analysis (LTEA) Assay for CYP3A7 using HepaRG (AID 2283492). The procedure, abridged:
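HepaRG cells plated 48 h, then dosed in serum-free induction medium for 48 h at 8 concentrations (top 100 uM, half-log steps, 0.5% DMSO). CYP3A7 mRNA by qRT-PCR, normalised to ACTB/GAPDH/POLR2A; bidirectional fit versus DMSO.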

Read-out in the next test: CYP3A5 (gene 1577)
In words: LTEA_HepaRG_CYP3A5: Life Technologies and Expression Analysis (LTEA) Assay for CYP3A5 using HepaRG (AID 2283493). The procedure, abridged:
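Readout was CYP3A5 mRNA by qRT-PCR. HepaRG cultures were exposed for 48 h in serum-free induction medium to chemicals at up to 100 uM, and responses were fitted in both directions relative to DMSO vehicle.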

Read-out in test [13]: Fatty Acid-Binding Protein 1 (FABP1), FABP1 (gene 2168)
The test is described as follows: LTEA_HepaRG_FABP1: Life Technologies and Expression Analysis (LTEA) Assay for Fatty Acid-Binding Protein 1 (FABP1) using HepaRG (AID 2283494). The essentials: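 Values reflect bidirectional concentration-response fitting of FABP1 mRNA change against 0.5% DMSO controls. Human HepaRG cultures received eight half-log doses (top 100 uM) for 48 h; expression quantified by TaqMan qRT-PCR with housekeeping-gene normalization.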

Read-out in test [14]: Cytochrome P450 4A22 (Homo sapiens) (UniProt Q5TCH4)
The test is described as follows: LTEA_HepaRG_CYP4A22: Life Technologies and Expression Analysis (LTEA) Assay for Cytochrome P450 4A22 (CYP4A22) using HepaRG (AID 2283495). The procedure, abridged: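 qRT-PCR of CYP4A22 mRNA (Fluidigm TaqMan, normalized to three housekeeping genes) after 48 h chemical exposure of HepaRG cells; 8-point half-log series, top 100 uM, 0.5% DMSO vehicle. Bidirectional curve fitting vs DMSO baseline.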

The structures appear in SMILES notation. The source made the active and inactive calls. How the source made its calls: active means hit-call score of the fitted dose curve at least 0.9, where 1 is the maximum; inactive means score below 0.9.

Chain of Cytochrome P450 3A4 (Homo sapiens) (P08684 whole entry, looked up): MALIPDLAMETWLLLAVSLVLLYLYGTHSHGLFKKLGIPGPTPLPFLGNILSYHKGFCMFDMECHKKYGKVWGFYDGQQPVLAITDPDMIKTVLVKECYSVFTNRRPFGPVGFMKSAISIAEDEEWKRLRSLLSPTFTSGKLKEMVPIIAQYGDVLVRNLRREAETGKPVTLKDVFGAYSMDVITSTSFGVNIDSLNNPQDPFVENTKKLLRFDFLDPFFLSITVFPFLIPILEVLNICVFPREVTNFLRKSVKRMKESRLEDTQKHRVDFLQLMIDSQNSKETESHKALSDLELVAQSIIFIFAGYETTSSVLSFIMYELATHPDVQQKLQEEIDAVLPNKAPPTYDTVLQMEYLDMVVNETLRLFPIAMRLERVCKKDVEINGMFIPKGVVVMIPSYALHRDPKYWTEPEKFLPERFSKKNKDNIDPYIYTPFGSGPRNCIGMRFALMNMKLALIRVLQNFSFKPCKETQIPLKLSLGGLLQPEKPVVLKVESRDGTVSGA
Chain of Cytochrome P450 2C19 (Homo sapiens) (P33261 whole entry, looked up): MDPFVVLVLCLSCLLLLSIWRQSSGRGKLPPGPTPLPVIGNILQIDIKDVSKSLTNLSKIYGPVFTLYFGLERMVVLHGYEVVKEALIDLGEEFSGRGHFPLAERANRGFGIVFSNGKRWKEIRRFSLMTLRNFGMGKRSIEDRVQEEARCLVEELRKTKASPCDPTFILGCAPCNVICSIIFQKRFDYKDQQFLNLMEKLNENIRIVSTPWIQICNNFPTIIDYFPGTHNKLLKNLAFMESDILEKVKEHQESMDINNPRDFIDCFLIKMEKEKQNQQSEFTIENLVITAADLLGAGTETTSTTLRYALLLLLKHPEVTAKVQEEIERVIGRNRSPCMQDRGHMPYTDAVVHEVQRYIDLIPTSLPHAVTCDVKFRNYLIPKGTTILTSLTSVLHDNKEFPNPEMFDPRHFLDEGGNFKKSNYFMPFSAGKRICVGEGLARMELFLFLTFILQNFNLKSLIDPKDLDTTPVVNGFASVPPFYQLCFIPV
Chain of Cytochrome P450 3A7 (Homo sapiens) (P24462 whole entry, looked up): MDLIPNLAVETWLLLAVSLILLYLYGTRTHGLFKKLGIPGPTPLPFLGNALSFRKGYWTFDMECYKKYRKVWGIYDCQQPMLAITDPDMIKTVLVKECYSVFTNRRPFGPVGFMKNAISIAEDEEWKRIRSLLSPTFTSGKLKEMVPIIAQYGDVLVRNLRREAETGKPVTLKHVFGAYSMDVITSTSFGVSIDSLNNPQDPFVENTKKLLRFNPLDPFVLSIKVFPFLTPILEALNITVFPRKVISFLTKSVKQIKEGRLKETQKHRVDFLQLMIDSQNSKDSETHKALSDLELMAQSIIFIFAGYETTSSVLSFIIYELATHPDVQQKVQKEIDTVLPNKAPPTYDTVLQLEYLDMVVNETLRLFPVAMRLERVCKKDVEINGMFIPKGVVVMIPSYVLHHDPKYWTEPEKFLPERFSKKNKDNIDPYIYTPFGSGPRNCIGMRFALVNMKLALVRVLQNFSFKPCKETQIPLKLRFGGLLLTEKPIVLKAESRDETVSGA
Chain of Caspase-3 (Homo sapiens) (P42574 whole entry, looked up): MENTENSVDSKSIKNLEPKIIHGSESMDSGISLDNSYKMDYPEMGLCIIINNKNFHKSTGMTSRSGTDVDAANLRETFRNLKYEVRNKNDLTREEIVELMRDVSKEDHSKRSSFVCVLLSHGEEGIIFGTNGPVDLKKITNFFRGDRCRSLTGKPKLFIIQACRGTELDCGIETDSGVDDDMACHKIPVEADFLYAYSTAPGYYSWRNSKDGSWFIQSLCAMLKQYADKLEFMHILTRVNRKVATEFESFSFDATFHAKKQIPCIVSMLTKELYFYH

For `N#CCCCCC#N`, the compound was classed as inactive (in [1]; with Caspase-3 (Homo sapiens); in test [2]; in [3]; in [4]; in test [6]). Also, the call (with CYP2C8 (gene 1558); with CYP2C9 (gene 1559); with CYP2E1 (gene 1571); with CYP4A11 (gene 1579); in test [7]; in test [8]) was inactive. For the same compound, the result (in [9]; in [10]; in [11]; in test [12]; in the test with CYP3A5 (gene 1577); in test [13]) was inactive. Besides, in test [14], the result was inactive. In addition, the half-maximal activity concentration (AC50) in test [5] was 50 µM (active).

The values above are taken from PubChem BioAssay (EPA / NIEHS).
